# Source: PubChem BioAssay
# Activity calls are given as the source filed them.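 The calls were made as follows, unless noted: active = visually confirmed hit in the image check and inhibition above 20%; inconclusive = visually confirmed hit but inhibition not above 20%; inactive = no visual hit in the image check.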
# Key:
# [1] = inhibitors of TNFa-induced NFkB p65 translocation, primary screen, imaging, HUVEC, MLSMR starter and 10KST1 sets (AID 438;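 active = inhibition above 20% together with a positive visual image hit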;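 also: compound added about 3h40 before a 20 min TNFalpha stimulation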;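 as to inhibition: signal is the nuclear over cytoplasmic p65 intensity ratio per well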); conditions: HUVEC TNFa-induced p65 nuclear translocation; cell count: measured here: nuclei count (cytotoxicity indicator), at 2.08 µM; inhibition: at 2 µM, stronger effect = higher value, 0% TNFa-plus-vehicle, 100% no-TNFa wells
# [2] = inhibitors of mutant huntingtin aggregation, primary screen, imaging, exon1htt(103Q)mCFP cells, high-content imaging (AID 483;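 active = visual image review flags a hit and inhibition of aggregation exceeds 20%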;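 also: compound exposure lasted 3 days before fixation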;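 as to nuclei count: percent of the per-plate median nuclei count of sample wells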); conditions: exon1htt(103Q)mCFP cell line, aggregate imaging, at 2 µM; inhibition of aggregation: stronger effect = higher value; nuclei count: measured here: cell count, toxicity
# [3] = inhibitors of E-selectin induction by TNFa, primary screen, imaging, HUVEC, immunofluorescence, MLSMR starter and 10KST1 sets (AID 487); conditions: HUVEC TNFalpha-induced E-selectin immunofluorescence imaging, at 2 µM; inhibition: stronger effect = higher value; nuclei count: measured here: cell number, toxicity;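 as to inhibition: signal is fraction of cell area covered by stained E-selectin grains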;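 as to nuclei count: 100% = median nuclei count of all wells on the same plate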
# [4] = target: Voltage-gated potassium channel subunit beta-2 (Rattus norvegicus) (UniProt P62483); experiment: KvBeta enzyme negative modulators, primary screen, biochemical, NADPH fluorescence (AID 622;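 active = fluorescence slope higher than the sample average by over 3 SD, cut at about -0.22 in these data, passing the limit was not always enough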;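 also: slope of raw intensity against log time taken from 70 to 1610 s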); conditions: recombinant KvBeta, 4-cyanobenzaldehyde reduction, at 10 µM, stronger effect = higher value
# Chain of Voltage-gated potassium channel subunit beta-2 (Rattus norvegicus) (P62483 whole entry, looked up): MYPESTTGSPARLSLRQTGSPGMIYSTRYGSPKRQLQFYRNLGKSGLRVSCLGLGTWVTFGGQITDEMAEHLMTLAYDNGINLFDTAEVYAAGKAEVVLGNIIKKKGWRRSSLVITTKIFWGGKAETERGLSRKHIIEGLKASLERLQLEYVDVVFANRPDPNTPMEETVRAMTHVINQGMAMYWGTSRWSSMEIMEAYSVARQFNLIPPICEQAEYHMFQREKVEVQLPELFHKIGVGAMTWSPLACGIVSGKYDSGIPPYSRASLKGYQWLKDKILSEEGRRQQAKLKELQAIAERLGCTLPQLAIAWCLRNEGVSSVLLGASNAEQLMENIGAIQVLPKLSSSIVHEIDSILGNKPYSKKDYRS
# [5] = target: Voltage-gated potassium channel subunit beta-2 (Rattus norvegicus) (UniProt P62483); experiment: KvBeta positive modulators, primary screen, biochemical, NADPH fluorescence (AID 623;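 active = NADPH fluorescence slope more negative than the mean of all samples by about 3 SD, 99.7% confidence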;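 also: fluorescence intensity change per second fitted from 20 to 320 s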); conditions: Recombinant KvBeta, NADPH fluorescence decrease slope, 10 min; at 10 µM; stronger effect = lower value
# [6] = target: Alpha-2C adrenergic receptor (Homo sapiens) (UniProt P18825); experiment: modulators of alpha2C/GIRK thallium flux, primary screen, cell-based, HEK293 alpha2C/GIRK1/2 (AID 624;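 active = fluorescence slope after compound addition differing from the mean of all screened samples at 99.7% confidence, in either direction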;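 also: slope of fluorescence ratio to pre-addition baseline per second over 15 to 24 s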); conditions: thallium flux BTC fluorescence, at 10 µM, actives lie on both sides
# Chain of Alpha-2C adrenergic receptor (Homo sapiens) (P18825 whole entry, looked up): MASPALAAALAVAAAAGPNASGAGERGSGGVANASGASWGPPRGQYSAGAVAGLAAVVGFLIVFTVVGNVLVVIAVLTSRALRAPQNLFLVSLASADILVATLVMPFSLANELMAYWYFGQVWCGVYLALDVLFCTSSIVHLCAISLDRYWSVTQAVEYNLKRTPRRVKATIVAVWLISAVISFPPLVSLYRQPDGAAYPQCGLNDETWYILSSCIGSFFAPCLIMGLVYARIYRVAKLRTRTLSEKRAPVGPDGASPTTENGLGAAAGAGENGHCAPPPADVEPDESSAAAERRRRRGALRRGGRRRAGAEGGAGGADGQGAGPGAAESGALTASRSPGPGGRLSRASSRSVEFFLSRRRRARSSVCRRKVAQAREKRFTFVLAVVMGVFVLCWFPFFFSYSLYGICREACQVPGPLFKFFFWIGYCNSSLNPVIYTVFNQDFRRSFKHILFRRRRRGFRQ
# [7] = inhibitors of Sendai virus-induced IRF3 signaling, primary screen, TLR/RLR signaling modifier project, cell-based, Sendai virus stimulus, luciferase, 10K MLSCN set (AID 602276;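 active = inhibition at or above 50% at 10 µM; inactive = inhibition below 50%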;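 also: firefly luciferase from ISG56 promoter only with Renilla not read in this screen; 0% = Sendai virus plus DMSO and 100% = medium plus DMSO without virus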); conditions: HEK293 RL24 IRF3 luciferase reporter, at 10 µM, stronger effect = higher value
# [8] = inhibitors of poly I:C-induced TLR3 signaling, primary screen, cell-based, poly I:C stimulus, luciferase, 10K MLSCN set (AID 602277;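 active = inhibition of the reporter signal at or above 50%; inactive = inhibition below 50%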); conditions: HEK293-TLR3 RL24 IRF3 luciferase reporter, at 10 µM, stronger effect = higher value
SMILES,cell count [1],inhibition [1],inhibition of aggregation [2],nuclei count [2],inhibition [3],nuclei count [3],fluorescence slope [4],NADPH fluorescence slope [5],slope [6],inhibition [7],inhibition [8]
COc1ccc(NC(=O)CCS(=O)(=O)c2ccc(OC)cc2)cc1,401,-2.5% (inactive),20.3% (inactive),84.3%,-24% (inactive),101%,-0.539 (inactive),-8.1e-06 (inactive),0.00539 (inactive),-3.69% (inactive),-1.71% (inactive)
COc1ccc(C2C(C(=O)c3sc(C)nc3C)=C(O)C(=O)N2CCN(C)C)cc1OC (centres undefined),539,13.4% (inactive),-5.5% (inactive),96.8%,10.8% (inactive),103%,-0.6 (inactive),-7.9e-05 (inactive),0.0037 (inactive),-1.16% (inactive),4.66% (inactive)
COc1cc(OC)c(NC(=O)c2ccco2)cc1Cl,363,2.2% (inactive),12.2% (inactive),110%,-1.1% (inactive),106%,-0.407 (inactive),-4.6e-05 (inactive),0.00173 (inactive),21.8% (inactive),35% (inactive)
CCOC(=O)c1ccc2[nH]c3c(c2c1)CN(C)CC3,686,-1.3% (inactive),28.7% (inactive),73.1%,-29.4% (inactive),114%,-0.543 (inactive),-5.6e-05 (inactive),0.00602 (inactive),5.79% (inactive),21.3% (inactive)
CCOC(=O)c1c(C)[nH]c(C(=O)Cn2c(=O)c3c(ncn3CC)n(Cc3ccccc3)c2=O)c1C,752,4% (inactive),8.3% (inactive),88.5%,-32.2% (inactive),127%,-0.29 (inactive),-3.2e-05 (inactive),0.00419 (inactive),15.3% (inactive),24.5% (inactive)
COCCNC(=O)CN1CCN(C(c2ccccc2)c2ccccc2)CC1,240,-6.6% (inactive),18.2% (inactive),77.7%,-7.5% (inactive),86.9%,-0.556 (inactive),-4.9e-05 (inactive),0.00771 (inactive),-12.4% (inactive),-6.81% (inactive)
COc1ccc(OC)c(C(=O)CSc2nnc(-c3ccc(OC)c(OC)c3)o2)c1,399,1% (inactive),44.4% (active),15.1%,-114% (inactive),181%,-0.458 (inactive),3.9e-05 (inactive),0.00796 (inactive),12% (inactive),21.8% (inactive)
Cn1c(C(=O)N2CCCC(C(=O)NCCCc3ccccc3)C2)cc2sccc21 (centres undefined),550,-16.1% (inactive),6.7% (inactive),139%,-32.8% (inactive),103%,-0.256 (inactive),6.7e-06 (inactive),0.00472 (inactive),0.49% (inactive),-2.49% (inactive)
CCCC(=O)Nc1nnc(CC(=O)N2CCCC2)s1,845,4.5% (inactive),3.1% (inactive),106%,-55% (inactive),115%,-0.31 (inactive),-5.4e-05 (inactive),0.006 (inactive),14.1% (inactive),21.6% (inactive)
Cc1ccnc(SCCn2c(N3CCN(Cc4ccccc4)CC3)nc3c2c(=O)[nH]c(=O)n3C)n1,665,-22.3% (inactive),0.8% (inactive),120%,-36.7% (inactive),96.2%,-0.542 (inactive),-3.1e-05 (inactive),0.00641 (inactive),-0.348% (inactive),0.626% (inactive)
O=C(Oc1cc2oc(=O)c3c(c2cc1Cl)CCCC3)c1ccco1,532,-14.1% (inactive),-4.9% (inactive),101%,-50.1% (inactive),148%,-0.14 (inactive),-2.3e-05 (inactive),0.00588 (inactive),4.58% (inactive),7.41% (inactive)
CN(C(=O)COc1cc(=O)n(C)c2ccccc12)c1ccc(Br)cc1,389,71.5% (active),2.9% (inactive),104%,-178% (inactive),142%,-0.513 (inactive),-1.3e-05 (inactive),0.00662 (inactive),6.78% (inactive),45.9% (inactive)
O=C(CCN1C(=O)COc2ccccc21)NCCCN1CCN(c2ccccc2F)CC1,660,-7.1% (inactive),-1.6% (inactive),73.9%,-82.2% (inactive),93.3%,-0.425 (inactive),-2.7e-05 (inactive),0.004 (inactive),11.7% (inactive),15% (inactive)
CCC(C)(C)NC(=O)CN(Cc1ccc2c(c1)OCO2)C(=O)CCC(=O)Nc1ccccn1,517,-20.9% (inactive),-0.5% (inactive),92.4%,-59.2% (inactive),114%,-0.403 (inactive),-6.3e-05 (inactive),0.00669 (inactive),12.5% (inactive),21.6% (inactive)
